Eight sequences from PMC8384837, “Expanding the binding specificity for RNA recognition by a PUF domain” can be followed below.

Experiment in all cases: yeast three-hybrid, YBZ-1, SC-Leu-His + 0.5 mM 3-AT, 4 days
What all share (conditions): tags: N-Gal4 AD-HA kept; label: inside an RPR1-promoter hybrid RNA with tandem MS2 sites; ssRNA

One assay addresses PUM1 PUF domain R7-RMR (Homo sapiens, UniProt Q14671 828-1176, S1079R;N1080M;E1083R). The procedure, abridged:
(§1)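 Repeat regions from input (SC-Leu) and selection (SC-Leu-His + 0.5 mM 3-AT) plates were PCR-amplified and Illumina-sequenced after four days of growth. The cells were strain YBZ-1 with a LexA–MS2 coat fusion and a HIS3 reporter, co-expressing Pumilio-1 PUF domain libraries and matching RNA elements from a centromeric plasmid. The interaction score is the log change in variant frequency from input to selection, taken in log2 with a pseudocount of 1 for absent variants.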

For a further assay, the target named is PUM1 PUF domain R7-RTC (Homo sapiens, UniProt Q14671 828-1176, S1079R;N1080T;E1083C). In outline:
as §1

For the next assay, the target named is PUM1 PUF domain R1-KQR (Homo sapiens, UniProt Q14671 828-1176, S863K;R864Q;Q867R). In outline:
as §1

A further assay deals with PUM1 PUF domain R1-NFH (Homo sapiens, UniProt Q14671 828-1176, S863N;R864F;Q867H). In outline:
as §1

For the next assay, the target named is T1, PUM1 PUF domain R6-KWV (Homo sapiens, UniProt Q14671 828-1176, N1043K;Y1044W;Q1047V).
T1 sequence: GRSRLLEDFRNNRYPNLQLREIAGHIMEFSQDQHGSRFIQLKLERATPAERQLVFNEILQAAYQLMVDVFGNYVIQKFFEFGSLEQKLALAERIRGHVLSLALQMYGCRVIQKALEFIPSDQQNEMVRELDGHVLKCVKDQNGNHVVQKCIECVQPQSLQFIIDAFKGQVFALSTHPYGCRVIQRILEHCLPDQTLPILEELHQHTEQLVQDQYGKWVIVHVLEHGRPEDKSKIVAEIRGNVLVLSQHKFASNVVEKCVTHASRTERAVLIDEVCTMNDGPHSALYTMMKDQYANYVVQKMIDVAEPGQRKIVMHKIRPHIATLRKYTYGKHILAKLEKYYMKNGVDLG
In outline:
as §1

A further assay deals with T2, PUM1 PUF domain R6-HFT (Homo sapiens, UniProt Q14671 828-1176, N1043H;Y1044F;Q1047T).
T2 sequence: T1 sequence with K216H, W217F, V220T
The procedure, abridged:
as §1

The target in a further assay is PUM1 PUF domain R8-LHK (Homo sapiens, UniProt Q14671 828-1176, N1122L;Y1123H;Q1126K). The procedure, abridged:
as §1

The next assay addresses PUM1 PUF domain R5-FHG (Homo sapiens, UniProt Q14671 828-1176, C1007F;R1008H;Q1011G). The procedure, abridged: as §1

Positions count from the first letter of the chain named.

As to “GGCUAGAACUAGUGGAUCCCCCGGCGCCCGGCGGCUCGAGCCCGGGUAAGUUUAAAUAGUCUGCAUGCCGCCGGGCGCCAUGCCUGCAGGUCGACUCUAGAAAACAUG”, the binding signal was 4.78 log2 enrichment (interaction score) with PUM1 PUF domain R7-RMR and 3.51 log2 enrichment (interaction score) with PUM1 PUF domain R7-RTC.

Turning to “GGCUAGAACUAGUGGAUCCCCCGGCGCCCGGCGGCUCGAGCCCGGGUAAGUCUAAAUAGUCUGCAUGCCGCCGGGCGCCAUGCCUGCAGGUCGACUCUAGAAAACAUG”, in the assay with PUM1 PUF domain R7-RMR, the binding signal was 2.46 log2 enrichment (interaction score). As to “GGCUAGAACUAGUGGAUCCCCCGGCGCCCGGCGGCUCGAGCCCGGGUAAGUGUAAAUCGUCUGCAUGCCGCCGGGCGCCAUGCCUGCAGGUCGACUCUAGAAAACAUG”, in the assay with PUM1 PUF domain R1-KQR, the binding signal was 5.28 log2 enrichment (interaction score). “GGCUAGAACUAGUGGAUCCCCCGGCGCCCGGCGGCUCGAGCCCGGGUAAGUGUAAAUUGUCUGCAUGCCGCCGGGCGCCAUGCCUGCAGGUCGACUCUAGAAAACAUG”: the binding signal in the assay with PUM1 PUF domain R1-NFH is 3.4 log2 enrichment (interaction score).

On to “GGCUAGAACUAGUGGAUCCCCCGGCGCCCGGCGGCUCGAGCCCGGGUAAGUGUAAAUAGUCUGCAUGCCGCCGGGCGCCAUGCCUGCAGGUCGACUCUAGAAAACAUG”, for which the binding signal is 6.02 log2 enrichment (interaction score) in the assay with PUM1 PUF domain R6-KWV and 3.78 log2 enrichment (interaction score) with PUM1 PUF domain R6-HFT.

As for “GGCUAGAACUAGUGGAUCCCCCGGCGCCCGGCGGCUCGAGCCCGGGUAAGCGUAAAUAGUCUGCAUGCCGCCGGGCGCCAUGCCUGCAGGUCGACUCUAGAAAACAUG”, the binding signal in the assay with PUM1 PUF domain R8-LHK was 3.29 log2 enrichment (interaction score). Take “GGCUAGAACUAGUGGAUCCCCCGGCGCCCGGCGGCUCGAGCCCGGGUAAGUGUUAAUAGUCUGCAUGCCGCCGGGCGCCAUGCCUGCAGGUCGACUCUAGAAAACAUG”: in the assay with PUM1 PUF domain R5-FHG, the binding signal was 3.39 log2 enrichment (interaction score).

As for “GGCUAGAACUAGUGGAUCCCCCGGCGCCCGGCGGCUCGAGCCCGGGUAAGUGUCAAUAGUCUGCAUGCCGCCGGGCGCCAUGCCUGCAGGUCGACUCUAGAAAACAUG”, in the assay with PUM1 PUF domain R5-FHG, the binding signal is 2.68 log2 enrichment (interaction score).
